Experimental data taken from PubChem BioAssay.

Key:
[1] = test system: Human papillomavirus type 1a protein E7 (residues 44-93); test: HPV1a E7 fragment binders on microarrays, primary screen, biochemical, small-molecule microarray, residues 44-93, 635 nm fluorescence (AID 1108); details: small-molecule microarray binding, fluorescence 635 nm; higher = more signal;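 note: E7 fragment applied at 1 µg/mL in TBST for 1 h at 4 C; score combines spot fluorescence with its signal to noise ratio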
[2] = modulators of HCV replicon luciferase signal, primary screen, HCV replication inhibitor project, Huh7 cells, luciferase reporter (AID 1109); details: 48 h, higher = more signal;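 note: huh7 hepatoma cells harbouring a luciferase neomycin HCV replicon reporter; luciferase luminescence as measure of HCV replicon replication; test concentration not given here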
[3] = target: Left-right determination factor 2 (Homo sapiens) (UniProt O00292); test: LEFTY2 binders on small-molecule microarrays, primary screen, biochemical, small-molecule microarray, 635 nm fluorescence scan (AID 1110); details: LEFTY2 binding, higher = more signal
Chain of Left-right determination factor 2 (Homo sapiens) (O00292 whole entry, looked up): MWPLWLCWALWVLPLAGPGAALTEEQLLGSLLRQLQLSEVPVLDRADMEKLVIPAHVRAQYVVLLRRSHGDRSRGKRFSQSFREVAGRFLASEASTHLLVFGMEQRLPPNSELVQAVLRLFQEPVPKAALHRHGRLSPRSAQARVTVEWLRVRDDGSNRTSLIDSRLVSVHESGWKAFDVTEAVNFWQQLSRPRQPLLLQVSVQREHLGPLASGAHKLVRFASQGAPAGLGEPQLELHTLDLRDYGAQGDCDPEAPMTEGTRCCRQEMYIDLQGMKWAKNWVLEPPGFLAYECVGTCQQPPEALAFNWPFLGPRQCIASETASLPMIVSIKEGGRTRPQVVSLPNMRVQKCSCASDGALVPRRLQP

[4] = target: Calmodulin-1 (Homo sapiens) (UniProt P0DP23); test: CALM1 binders on microarrays, EGTA buffer, profiling panel, biochemical, small-molecule microarray, Cy5-labelled CALM1 (AID 1111); details: Cy5-CALM1 binding fluorescence, higher = more signal;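 note: labelled calmodulin applied in Tris saline Tween buffer holding calcium plus EGTA and DTT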
[5] = target: Calmodulin-1 (Homo sapiens) (UniProt P0DP23); test: calcium-bound CALM1 binders on microarrays, profiling panel, artefact control for SMM control-protein annotation, biochemical, small-molecule microarray, Cy5-labelled CALM1, plus calcium (AID 1112); details: Cy5-CALM1 binding fluorescence, higher = more signal;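 note: score merges spot fluorescence with signal to noise from triplicate slides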
[6] = small-molecule microarray binders of probe aWnt5a, primary screen, biochemical, biotinylated probe, 635/667 nm fluorescence (AID 1113); details: higher = more signal;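 note: score merges 667 nm fluorescence intensity with signal-to-noise per printed feature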
[7] = small-molecule microarray binders of probe aShh, primary screen, biochemical, biotinylated probe, 635/667 nm fluorescence (AID 1114); details: higher = more signal;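 note: probe is biotin-labelled aShh protein from a stem cell growth factor screen; measures binding of labelled protein to compounds printed on the slide; score merges feature fluorescence at 667 nm with signal-to-noise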
[8] = small-molecule microarray binders of probe aNog, primary screen, biochemical, biotinylated probe, 635/667 nm fluorescence (AID 1115); details: higher = more signal;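 note: probe is biotinylated aNog protein used at 0.15 µg/mL for 1 h at 4 C; z-score combines 667 nm fluorescence of each spot with its signal to noise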
[9] = target: Torsin-1A-interacting protein 1 (Homo sapiens) (UniProt Q5JTV8); test: LAP1 binders from COS7 cell lysate, primary screen, small-molecule microarray, 635/667 nm fluorescence (AID 1116); details: COS7-hLAP1 lysate binding, 635 nm fluorescence, higher = more signal
Chain of Torsin-1A-interacting protein 1 (Homo sapiens) (Q5JTV8 whole entry, looked up): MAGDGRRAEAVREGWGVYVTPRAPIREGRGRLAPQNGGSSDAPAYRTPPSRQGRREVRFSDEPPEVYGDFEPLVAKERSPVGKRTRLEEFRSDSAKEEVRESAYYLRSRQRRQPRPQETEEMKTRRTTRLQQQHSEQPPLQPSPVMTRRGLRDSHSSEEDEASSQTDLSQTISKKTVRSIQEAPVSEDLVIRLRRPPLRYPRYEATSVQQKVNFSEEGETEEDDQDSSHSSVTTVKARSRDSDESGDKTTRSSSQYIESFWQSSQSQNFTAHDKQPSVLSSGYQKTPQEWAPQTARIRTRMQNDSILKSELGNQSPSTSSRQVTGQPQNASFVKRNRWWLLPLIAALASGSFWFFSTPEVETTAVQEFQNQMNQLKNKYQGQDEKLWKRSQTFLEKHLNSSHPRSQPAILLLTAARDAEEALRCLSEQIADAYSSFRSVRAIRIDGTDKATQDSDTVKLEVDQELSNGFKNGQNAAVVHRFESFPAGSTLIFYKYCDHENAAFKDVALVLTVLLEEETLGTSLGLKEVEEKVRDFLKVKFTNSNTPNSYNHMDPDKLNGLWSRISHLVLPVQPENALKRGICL

[10] = target: Alpha-bungarotoxin (Bungarus multicinctus) (UniProt P60615); test: alpha-bungarotoxin binders on microarray, profiling panel, artefact control for SMM control protein annotation, biochemical, small-molecule microarray, Alexa647 label, 635/667 nm fluorescence (AID 1117); details: alpha-BTX-A647 binding fluorescence, higher = more signal
Chain of Alpha-bungarotoxin (Bungarus multicinctus) (P60615 whole entry, looked up): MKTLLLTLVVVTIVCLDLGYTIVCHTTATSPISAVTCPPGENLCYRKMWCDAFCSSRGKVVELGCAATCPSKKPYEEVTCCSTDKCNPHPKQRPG

SMILES	composite z-score [1]	z-score [2]	composite z-score [3]	composite z-score [4]	composite z-score [5]	composite z-score [6]	composite z-score [7]	composite z-score [8]	composite z-score [9]	composite z-score [10]
O=C1[C@H]2C=C(I)[C@H](C[C@@H]2OCCCCO)[C@@]12CO2	-0.417	-2.55	-0.244	-0.754	-0.749	-0.128	0.133	0.109	0.452	-0.132
CCOc1ccc(N2C(=O)CSC2c2cccc([N+](=O)[O-])c2)cc1 (stereo not given)	1.35	-0.343	0.216	0.847	0.615	-0.0383	0.0796	-0.194	0.143	1.5
CCCCC(=C=CC[C@H](O)c1cccc(OCCO)c1)C[C@H](O)c1ccccn1	-0.146	-1.05	0.258	0.481	-0.784	-0.0239	-0.13	-0.23	0.0971	-0.0891
Cc1ccc(S(=O)(=O)N2C[C@@H](C(=O)O)[C@H](Sc3ccccc3)C[C@H]2c2ccccc2)cc1	1.14	-0.697	0.0026	1.61	-0.127	0.0775	0.0684	1.45	1.97	0.729
CCCCCCCCCCC(O)C1C=CC2C(=O)NC(=O)C2N1Nc1ccc(Cl)cc1Cl (stereo not given)	0.732	-1.26	-1.67	1.21	1.21	-0.122	-0.138	1.07	0.345	-0.133
CC(C)(C)OC(=O)CC[C@]1(C(=O)NCCN2CCOCC2)COC(c2ccc(OCCCO)cc2)=N1	1.42	-0.464	0.051	0.762	-0.23	0.0559	-0.0066	0.951	1.27	0.791
[N-]=[N+]=NCc1ccccc1[C@@H]1OC(c2ccc(OCCCO)cc2)=N[C@]1(CCS(=O)(=O)c1ccccc1)C(=O)N1CCCCC1	1.48	-1.87	0.334	1.79	0.415	0.0873	0.333	-0.316	1.04	1.34
COc1ccc([Si](C)(C)[C@@H]2[C@@H](CC(=O)N3CCC[C@H]3CO)O[C@]3(C(=O)N(Cc4cccc(I)c4)c4ccccc43)[C@H]2C)cc1	1.32	-2.72	1.39	0.374	0.935	0.116	-0.138	-0.0173	1.62	0.181
C=CCNC(=O)[C@H]1[C@@H]2C(=O)O[C@@H](c3ccccc3)[C@@H](c3ccccc3)N2[C@@H](c2ccc(OCCO)cc2)[C@]12C(=O)Nc1ccc(C#CCC(C(=O)OC)C(=O)OC)cc12	0.694	-2.22	1.37	0.832	0.478	0.0805	-0.254	-0.126	0.357	1.34
CC(=O)NCCCC[C@@H]1NC(=O)[C@H]2C[C@@H](C(=O)NCCCCCNC(=O)CS)[C@@H](c3ccc(O)cc3)N2C1=O	0.46	-0.0987	-0.574	0.362	0.438	-0.0919	-0.0035	-0.196	0.177	0.117
COCCOC(=O)N1C(=O)[C@@]2(c3cc(C#Cc4ccc(OC)cc4)ccc31)[C@H](c1ccc(O)cc1)N1[C@H](c3ccccc3)[C@H](c3ccccc3)OC(=O)[C@H]1[C@@H]2C(=O)Nc1nc2ccccc2s1	1.37	-1	0.389	1.18	0.907	-0.0778	-0.262	-0.129	0.373	0.912
C=CC[C@]1(C(N)=O)COC(c2ccc(OCCCO)cc2)=N1	-0.287	-0.243	0.237	-0.257	-0.296	-0.0899	-0.0793	0.0519	0.837	1.37
CC(C)[Si](C#CCCCC#N)(O[C@H](c1ccccc1)c1cn(Cc2cccc(Cl)c2)nn1)C(C)C	1.31	-1.7	0.634	-0.412	-0.745	-0.0977	-0.0553	-0.467	0.423	-0.0534
O=C1NC(=O)C2C1C=CC(C(O)c1ccc(I)cc1)N2Nc1ccccn1 (stereo not given)	-0.409	-0.533	0.379	0.532	0.267	0.0136	0.282	0.0403	-0.593	0.636
[N-]=[N+]=Nc1ccccc1[C@H]1OC(c2ccc(OCCCO)cc2)=N[C@@]1(CCS(=O)(=O)c1ccccc1)C(=O)NCc1ccccc1	1.46	-0.242	0.565	0.937	0.338	0.153	0.0723	-0.487	1.06	0.785
CCCCC(O)C1C=CC2C(=O)N(C)C(=O)C2N1N1CCCCC1 (stereo not given)	1.34	0.0634	0.462	0.0471	-0.665	0.0251	0.156	-0.294	0.893	1.16
N#Cc1ccc(C(O)C2C=CC3C(=O)N(c4ccccc4)C(=O)C3N2Nc2ccccc2F)cc1 (stereo not given)	1.29	-0.494	0.262	0.123	-0.564	0.0037	-0.218	-0.376	0.0448	0.175
C=CCNC(=O)[C@@H]1[C@H]2C(=O)O[C@H](c3ccccc3)[C@H](c3ccccc3)N2[C@H](c2ccc(OCCO)cc2)[C@@]12C(=O)N(C(=O)OCCOC)c1ccc(C#CCC(C(=O)OC)C(=O)OC)cc12	0.805	-1.5	0.969	1.61	0.105	-0.0302	0.199	0.804	1.03	1.26
COC(=O)[C@]1(CCC(=O)OC(C)(C)C)N=C(c2ccc(OCCCO)cc2)O[C@@H]1c1ccccc1	0.529	-2.73	-1.45	-0.221	0.271	-0.0405	0.04	1.24	1.79	1.29
CCOC(=O)C1=CCC(c2ccc(F)cc2)N(S(=O)(=O)c2ccc(C)cc2)C1 (stereo not given)	0.683	-1.81	0.105	0.0017	0.0535	-0.184	-0.167	-0.494	0.612	0.25
COC(=O)[C@@]1(Cc2ccc(OC)cc2)[C@H]2c3cc(C(=O)N(C)C)n(Cc4ccc(C(F)(F)F)nc4)c3C[C@H]2CN1C(=O)c1ccccc1	0.714	-0.657	-0.0595	0.705	0.199	0.17	0.413	0.18	1	-0.173
